Experimental data published in PubChem BioAssay AID1159580 (chemical genetic matrix, 2015).
“And” between values parts separate entries of the source, which are not always exact repeats. Identical values can stand only once. About 2,000 (36%) of roughly 5,500 compounds were called active. Not shown: some 18% with an inconclusive outcome. Rule as the data show it: active = normalized growth mostly below about 0.91 (no sharp cut-off); inconclusive = no clear call, values can overlap the other calls; inactive = mostly above about 0.92. The list shows a part of the results.

Assay: chemical genetic growth profiling, strain panel (AID 1159580);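 also: tested at 20 µM; growth read once vehicle control cultures reached saturation at 30 °C; 1 = growth at the plate median or of vehicle wells; lower values mean less growth of the strain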
Conditions: S. cerevisiae deletion strains, growth OD

Measured: normalized growth

C1CCN2C[C@@H]3C[C@H](CN4CCCC[C@@H]34)[C@H]2C1
inactive: locus YAL013W, strain DEP1, stronger effect = lower value 1.04 | locus YAL021C, strain ccr4, stronger effect = lower value 0.995 | locus YAL026C, strain drs2, stronger effect = lower value 1.02 | locus YAL030W, strain snc1, stronger effect = lower value 1.01 | locus YBL061C, strain skt5, stronger effect = lower value 0.999 | locus YBR009C, strain hhf1, stronger effect = lower value 1 | locus YBR021W, strain FUR4, stronger effect = lower value 1.02 | locus YBR023C, strain chs3, stronger effect = lower value 1.01 | locus YBR171W, strain sec66, stronger effect = lower value 1.01 | locus YBR229C, strain ROT2, stronger effect = lower value 0.999 | locus YBR231C, strain swc5, stronger effect = lower value 1.03 | locus YBR279W, strain paf1, stronger effect = lower value 1.01 | locus YCL011C, strain gbp2, stronger effect = lower value 1 | locus YCL016C, strain dcc1, stronger effect = lower value 0.991 | locus YCL029C, strain bik1, stronger effect = lower value 0.995 | locus YCL061C, strain MRC1, stronger effect = lower value 1.01 | locus YCL069W, strain vba3, stronger effect = lower value 1.01 | locus YCR088W, strain abp1, stronger effect = lower value 1.01 | locus YDL005C, strain med2, stronger effect = lower value 1.02 | locus YDL035C, strain GPR1, stronger effect = lower value 1.02 | locus YDL040C, strain nat1, stronger effect = lower value 1 | locus YDL074C, strain BRE1, stronger effect = lower value 1.01 | locus YDL101C, strain DUN1, stronger effect = lower value 1.01 | locus YDL134C, strain PPH21, stronger effect = lower value 1 | locus YDL185W, strain tfp1, stronger effect = lower value 1 | locus YDL192W, strain arf1, stronger effect = lower value 1.01 | locus YDR001C, strain nth1, stronger effect = lower value 1.01 | locus YDR069C, strain doa4, stronger effect = lower value 1.01 | locus YDR101C, strain arx1, stronger effect = lower value 1 | locus YDR137W, strain rgp1, stronger effect = lower value 1.01 | locus YDR150W, strain NUM1, stronger effect = lower value 1.01 | locus YDR159W, strain sac3, stronger effect = lower value 1.05 | locus YDR162C, strain NBP2, stronger effect = lower value 1.01 | locus YDR195W, strain ref2 0.996 | locus YDR297W, strain sur2, stronger effect = lower value 1.03 | locus YDR318W, strain mcm21, stronger effect = lower value 1.01 | locus YDR334W, strain swr1, stronger effect = lower value 1.01 | locus YDR335W, strain msn5, stronger effect = lower value 1.01 | locus YDR388W, stronger effect = lower value 0.994 | locus YDR392W, strain spt3, stronger effect = lower value 1.02 | locus YDR502C, strain sam2, stronger effect = lower value 1.01 | locus YEL003W, strain gim4, stronger effect = lower value 1.01 | locus YEL037C, strain rad23, stronger effect = lower value 0.994 | locus YEL061C, strain CIN8 (second series), stronger effect = lower value 1.01 | locus YEL061C, strain CIN8, stronger effect = lower value 1 | locus YER015W, strain faa2, stronger effect = lower value 1 | locus YER016W, strain bim1, stronger effect = lower value 1 | locus YER110C, stronger effect = lower value 0.999 | locus YER111C, strain swi4, stronger effect = lower value 0.993 | locus YER155C, strain BEM2 (second series), stronger effect = lower value 1.04 | locus YER155C, strain BEM2, stronger effect = lower value 1.01 | locus YER167W, strain BCK2, stronger effect = lower value 1.03 | locus YFR010W, strain ubp6, stronger effect = lower value 1.02 | locus YGL078C, strain dbp3, stronger effect = lower value 1 | locus YGL086W, strain mad1, stronger effect = lower value 1.01 | locus YGL167C, strain pmr1, stronger effect = lower value 1 | locus YGL173C, strain kem1, stronger effect = lower value 1.02 | locus YGL227W, strain vid30, stronger effect = lower value 1.01 | locus YGL240W, strain doc1, stronger effect = lower value 1.04 | locus YGL248W, strain PDE1, stronger effect = lower value 1 | locus YGL253W, strain hxk2, stronger effect = lower value 1 | locus YGR135W, strain pre9, stronger effect = lower value 0.996 | locus YGR252W, strain gcn5, stronger effect = lower value 1.02 | locus YHR013C, strain ard1, stronger effect = lower value 1.01 | locus YHR027C, strain rpn1, stronger effect = lower value 1.01 | locus YHR030C, strain SLT2, stronger effect = lower value 1.01 and 1.07 | locus YHR079C, strain IRE1 (second series), stronger effect = lower value 1 | locus YHR079C, strain IRE1, stronger effect = lower value 1.03 | locus YHR094C, strain hxt1, stronger effect = lower value 0.995 | locus YHR129C, strain ARP1, stronger effect = lower value 1.01 | locus YHR142W, strain chs7, stronger effect = lower value 1 | locus YHR200W, strain rpn10, stronger effect = lower value 1 | locus YIL066C, strain RNR3, stronger effect = lower value 1.03 | locus YIL073C, strain SPO22, stronger effect = lower value 1.02 | locus YIL125W, strain kgd1, stronger effect = lower value 1 | locus YIR030C, strain dcg1, stronger effect = lower value 1 | locus YJL092W, strain hpr5, stronger effect = lower value 1 | locus YJL095W, strain BCK1 (second series), stronger effect = lower value 1.01 | locus YJL095W, strain BCK1, stronger effect = lower value 1.02 and 1.04 | locus YJL115W, strain asf1, stronger effect = lower value 0.993 | locus YJL129C, strain trk1, stronger effect = lower value 1 | locus YJL134W, strain LCB3, stronger effect = lower value 1.01 | locus YJL154C, strain vps35, stronger effect = lower value 1 | locus YJL164C, strain tpk1, stronger effect = lower value 0.997 | locus YJL166W, strain qcr8, stronger effect = lower value 1.01 | locus YJL168C, strain set2, stronger effect = lower value 1 | locus YJL187C, strain SWE1 (second series), stronger effect = lower value 1.01 | locus YJL187C, strain SWE1, stronger effect = lower value 0.991 | locus YJR043C, strain POL32, stronger effect = lower value 1.01
